Measured values published in PubChem BioAssay (NCATS).
Inconclusive results are not listed. Activity calls are given as the source filed them. Calls come from the whole dose curve; as a rule, active = well fitted inhibition curve with a large enough effect; inconclusive = small, poorly fitted or top-dose-only effect; inactive = flat fitted curve, though single readings scatter.

Assay: P-glycoprotein substrates identified in KB-8-5-11 adenocarcinoma cell line, qHTS therapeutic library screen (AID 1346987); note: nearly all actives have a fitted effect of over 65% in size
Details: KB-8-5-11 (P-gp overexpressing) viability, CellTiter-Glo, 72 h; series mostly up to 44.5 µM; activity change, negative = cytotoxicity: at the top concentration
Summary of the method: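 In this qHTS, P-gp-rich KB-8-5-11 cells received library compounds across a concentration range. Viability was quantified by luminescence after 72 h at 37 degree C.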
% is set by controls: 0 for no effect and ±100 for the full control effect; potency is the fitted concentration of half-maximal effect.

Compound | activity change, negative = cytotoxicity | outcome | Potency
CC(C)S(=O)(=O)NC[C@H](C)c1ccc(NC(=O)c2cc(F)cc(F)c2)cc1 | -20.4% (inactive) | – | –
C[C@@H]1CC[C@]2(C(=O)O[C@@H]3O[C@H](CO)[C@@H](O)[C@H](O)[C@H]3O)CC[C@]3(C)C(=CCC4[C@@]5(C)C[C@@H](O)[C@H](O)[C@](C)(C(=O)O)C5CC[C@]43C)[C@@H]2[C@]1(C)O (some centres undefined) | – | inactive [at 17.3 µM] | –
CC(=O)O[C@@](C)(C(=O)/C=C/C(C)(C)O)[C@H]1[C@H](O)C[C@@]2(C)[C@@H]3CC=C4[C@@H](C=C(O)C(=O)C4(C)C)[C@]3(C)C(=O)C[C@]12C | – | – | 796 nM (active)
C/C1=C\[C@H]2OC(=O)[C@@H](C)[C@@H]2CC/C(C(=O)O)=C/CC1 | 9.33% (inactive) | – | –
C[C@]12C=C[C@@]3(CCC4[C@](C)(CO)CCC[C@@]4(C)C3CC1)C2 (some centres undefined) | 6.2% (inactive) | – | –
O=C(Cc1ccc(-c2ccccc2)cc1)NC1CCC1 | 4.74% (inactive) | – | –
C=C[C@H]1[C@H](O[C@@H]2O[C@H](CO)[C@@H](O)[C@H](O)[C@H]2O)OC=C(C(=O)OC)[C@H]1CC(=O)O | 4.6% (inactive) | – | –
O=C(CO)[C@@H](O)[C@H](O[C@@H]1O[C@H](CO)[C@H](O)[C@H](O)[C@H]1O)[C@H](O)CO | 3.94% (inactive) | – | –
CNC(=O)c1ccccc1Nc1nc(Nc2ccc3c(c2OC)CCCC(N2CCN(CCO)CC2)C3)ncc1Cl (centres undefined) | – | – | 8200 nM (active)
CCO[C@@H]1OC(=O)C[C@@H]1NC(=O)[C@@H]1CCCN1C(=O)[C@@H](NC(=O)c1ccc(N)c(Cl)c1)C(C)(C)C | 6.1% (inactive) | – | –
COc1cccc(C(=O)N2CCN(C(=O)COc3cccc(C)c3)CC2)c1OC | – | – | 23100 nM (active)
CC(Nc1ncnc2nc[nH]c12)c1cc2cccc(Cl)c2c(=O)n1-c1ccccc1 (centres undefined) | -1.75% (inactive) | – | –
CN1CCN(C2CCC(n3cc(-c4ccc(Oc5ccccc5)cc4)c4c(N)ncnc43)CC2)CC1 (centres undefined) | – | – | 5800 nM (active)
Cc1ncc(CCCN(C)C)cc1Nc1ncc2c(n1)-c1ccc(C(F)(F)F)cc1NC(=S)C2 | – | – | 65.1 nM (active)
CO/N=C(/C(=O)N[C@@H]1C(=O)N2C(C(=O)O)=C(Cn3ccc(=N)n3CCO)CS[C@H]12)c1csc(N)n1 | – | inactive | –
CC(C)[C@H]1CC[C@@]2(O)COC(=O)[C@H]2[C@@H]1/C=C(\CO)C(=O)O | 3.28% (inactive) | – | –
COc1cc(/C=C/C(=O)O[C@H]2[C@H](O)[C@@H](CO)O[C@@]2(CO)O[C@H]2O[C@H](CO)[C@@H](O)[C@H](O)[C@H]2O)ccc1O | – | inactive [at 17.3 µM] | –
CCc1cc(CN2CC(C(=O)O)C2)sc1-c1noc(-c2ccc(Oc3ccccc3)cc2)n1 | 8.48% [at 17.3 µM] (inactive) | – | –
O=C(/C=C\n1cnc(-c2cc(C(F)(F)F)cc(C(F)(F)F)c2)n1)N1CC(F)(F)C1 | – | – | 461 nM (active)
CC[C@]1(O)CC2CN(CCc3c([nH]c4ccccc34)[C@@](C(=O)OC)(c3cc4c(cc3OC)N(C=O)[C@H]3[C@@](O)(C(=O)OC)[C@H](OC(C)=O)[C@]5(CC)C=CCN6CC[C@]43[C@@H]65)C2)C1 (some centres undefined) | – | – | 2270 nM (active)

Compound | activity change, negative = cytotoxicity | outcome | Potency
COc1ccc(C2COc3cc(O)ccc3C2)c(O)c1 (centres undefined) | -11.5% (inactive) | – | –
CC(=O)OC12COC1CC(O)C1(C)C(=O)C(O)C3=C(C)C(OC(=O)C(O)C(NC(=O)OC(C)(C)C)c4ccccc4)CC(O)(C(OC(=O)c4ccccc4)C21)C3(C)C (centres undefined) | – | – | 164 nM (active)
C[C@@H]1CN(Cc2ccccc2)C[C@H]1c1nc2c(cnn2C2CCOCC2)c(=O)[nH]1 | -19.1% (inactive) | – | –
CC(Oc1ccc2[nH]nc(/C=C/c3cnn(CCO)c3)c2c1)c1c(Cl)cncc1Cl (centres undefined) | – | – | 1030 nM (active)
O=C(O)/C=C/c1cc2c(cc1O[C@@H]1O[C@H](CO)[C@@H](O)[C@H](O)[C@H]1O)OCO2 | – | inactive | –
CCN1CCN(Cc2ccc(Nc3ncc(F)c(-c4cc(F)c5nc(C)n(C(C)C)c5c4)n3)nc2)CC1 | – | – | 4110 nM (active)
C=CC(=O)Nc1cc(Nc2nccc(-c3c[nH]c4ccccc34)n2)c(OC)cc1N(C)CCN(C)C | – | – | 6510 nM (active)
COc1cc2c(cc1OC)-c1[nH]nc(Nc3cccc(F)c3)c1C2 | – | – | 92 nM (active)
CC1CCC2(OC1)OC1CC3C4CCC5C[C@@H](O[C@@H]6O[C@H](CO[C@@H]7OC[C@@H](O)[C@H](O)[C@H]7O)[C@H](O)[C@H](O)[C@H]6O)CC[C@]5(C)C4CC[C@]3(C)C1C2C (some centres undefined) | – | inactive [at 17.3 µM] | –
O=C(NCc1ccccn1)Nc1nnc(-c2ccco2)o1 | -3.61% (inactive) | – | –
COC(=O)C1=C2Nc3ccccc3C23CCN2CCCC(C(C)O)(C1)C23 (centres undefined) | 0.215% (inactive) | – | –
COc1ccc(-c2cnc3ccc(NCc4ccc(S(N)(=O)=O)cc4)nn23)cc1OC | -0.969% (inactive) | – | –
Cc1cc2c(c(=O)[nH]1)OC(C(O)CC(C)C)O2 (centres undefined) | -3.87% (inactive) | – | –
Cn1cc(S(=O)(=O)c2ccc(Cl)cc2)c2cccc(N3CCNCC3)c21 | – | – | 20600 nM (active)
OC[C@H]1O[C@@H](O[C@H]2[C@H](OCCc3ccccc3)O[C@H](CO)[C@@H](O)[C@@H]2O)[C@H](O)[C@@H](O)[C@@H]1O | 0.307% [at 17.3 µM] (inactive) | – | –
Cc1cc(C(=O)N2CCCCc3ccccc32)ccc1CNC(=O)N1CCC[C@H]1C(=O)N(C)C | – | inactive | –
CC1(C)C2CC=C(COC3OC(COC4OCC(O)(CO)C4O)C(O)C(O)C3O)C1C2 (centres undefined) | – | inactive [at 17.3 µM] | –
OCC1OC(Oc2cc(O)cc(/C=C/c3ccc(O)cc3)c2)C(O)C(O)C1O (centres undefined) | 2.28% (inactive) | – | –
O=C(/C=C\c1ccc(O)cc1)N[C@@H](Cc1ccc(O)cc1)C(=O)O | 1.87% (inactive) | – | –
